Test results published in PubChem BioAssay (NCATS).
Records with an inconclusive call do not appear. Where a call stands in place of a potency, no number is given. Calls of active or inactive are those of the source. The call rests on the fitted dose curve; in most records, active means well fitted inhibition curve with a large enough effect in the repeat runs; inconclusive means weak or mixed curves; inactive means flat fitted curve, though single readings scatter.
Potency means the concentration at half of the fitted maximal effect.

What follows are molecules tested against Cytochrome P450 2D6 (Homo sapiens) (UniProt P10635) (assay: Cytochrome P450 family 2 subfamily D member 6 (CYP2D6) small molecule antagonists: luciferase biochemical (cell-free) qHTS assay (AID 1645840; further: nearly all actives have a fitted effect of over 55% in size)). Settings: P450-Glo CYP2D6 enzyme, luciferin luminescence, 1 h; series mostly up to 57.4 µM.
Sequence of Cytochrome P450 2D6 (Homo sapiens) (P10635 whole entry, looked up): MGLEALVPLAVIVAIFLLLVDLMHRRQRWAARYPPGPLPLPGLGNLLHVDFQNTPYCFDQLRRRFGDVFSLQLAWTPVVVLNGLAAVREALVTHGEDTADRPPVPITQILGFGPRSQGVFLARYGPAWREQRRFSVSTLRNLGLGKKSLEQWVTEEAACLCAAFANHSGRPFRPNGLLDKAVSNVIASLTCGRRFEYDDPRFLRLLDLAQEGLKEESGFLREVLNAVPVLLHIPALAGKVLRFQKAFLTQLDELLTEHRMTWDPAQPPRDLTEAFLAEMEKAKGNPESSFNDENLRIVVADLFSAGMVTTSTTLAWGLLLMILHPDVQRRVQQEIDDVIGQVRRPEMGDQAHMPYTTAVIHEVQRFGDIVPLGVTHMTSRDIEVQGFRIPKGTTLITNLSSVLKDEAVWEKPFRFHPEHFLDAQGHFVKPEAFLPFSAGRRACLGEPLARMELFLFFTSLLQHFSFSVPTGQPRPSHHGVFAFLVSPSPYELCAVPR
Procedure, shortened: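 P450-Glo luminescent screen: recombinant CYP2D6 enzyme–proluciferin substrate mix preincubated with compound 10 min at room temperature, then NADPH regeneration added for 1 h at room temperature. Detection reagent added for 20 min; luciferin light read as relative luminescence units.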
`CC(CCc1ccc(O)cc1)NCC(O)c1ccc(O)cc1` (stereo unspecified) was tested, and the Potency was 6.74 µM (active). For `CCC(O)c1ccccc1` (stereo unspecified), the Potency was “inactive”. For `CCCC(=O)O`, the Potency was “inactive”. In the case of `O=C(CO)[C@@H](O)[C@H](O)[C@@H](O)C(=O)O`, the Potency was “inactive”. In the case of `COC(=O)CCC[N+](C)(C)C`, the Potency was “inactive”. `CC(=O)Oc1cc(C(F)(F)F)ccc1C(=O)O` was tested, and the Potency was “inactive”. `CN1c2c(nc(N)[nH]c2=O)NCC1CNc1ccc(C(=O)NC(CCC(=O)O)C(=O)O)cc1` (stereo unspecified) was tested, and the Potency was “inactive”. For `O=C(OCc1ccccc1)c1cccnc1`, the Potency was “inactive”. With `COC(=O)[C@@H](N)CS` the Potency was “inactive”. With `CCOC(C)OCC` the Potency was “inactive”. `CCCCC(O)c1ccccc1` (stereo unspecified) was tested, and the Potency was “inactive”. With `C=CCCCCCCCCC(=O)OC` the Potency was “inactive”. With `C[C@H](O)CN(C)C` the Potency was “inactive”. For `CC12CCC(C[N+](C)(CCC[N+](C)(C)C)C1)C2(C)C` (stereo unspecified), the Potency was “inactive”. `N=C(N)n1cccn1` was tested, and the Potency was “inactive”. `COC(=O)c1ccccc1O` was tested, and the Potency was “inactive”. For `CO/N=C(\C(=O)N[C@@H]1C(=O)N2C(C(=O)O)=C(C[N+]3(C)CCCC3)CS[C@H]12)c1csc(N)n1`, the Potency was “inactive”. `CC[C@H]1OC(=O)C[C@@H](O)[C@H](C)[C@@H](O[C@@H]2O[C@H](C)[C@@H](O[C@H]3C[C@@](C)(O)[C@@H](O)[C@H](C)O3)[C@H](N(C)C)[C@H]2O)[C@@H](CC=O)C[C@@H](C)C(=O)/C=C/C(C)=C/[C@@H]1CO[C@@H]1O[C@H](C)[C@@H](O)[C@@H](OC)[C@H]1OC` was tested, and the Potency was “inactive”. With `c1ccc2ccccc2c1` the Potency was “inactive”. For `Oc1cc(O)cc(O)c1`, the Potency was “inactive”. `C=CC1=C(C(=O)O)N2C(=O)[C@@H](NC(=O)/C(=N\O)c3csc(N)n3)[C@H]2SC1` (stereo in doubt) was tested, and the Potency was “inactive”.
